Source: PubChem BioAssay (The Scripps Research Institute Molecular Screening Center)
Shown are actives, neighbours in structure and some others; about 2.9% of the full set was active somewhere.
PLCg1 inh: PLC-gamma1 enzyme inhibitors, primary screen, biochemical, fluorescence, purified enzyme | fluorogenic substrate | inhibition, % at 12.2 µM | 370,000 compounds, 0.84% hits | AID 720700, 2013
ADAM17 inh: ADAM17 inhibitors, primary screen, biochemical, QFRET. recombinant ADAM17, EDANS/DABCYL FRET peptide cleavage. 370,000 compounds, 0.83% hits. Disintegrin and metalloproteinase domain-containing protein 17 (Homo sapiens), P78536. AID 720648, 2013. inhibition, % at 6.95 µM;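 active means inhibition above the mean of compounds lying between control limits plus 3 SD, set per campaign, cut at about 8.5% in these data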;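 further: 0% = DMSO-only wells as the low control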
PLC-beta3 inh: human PLC-beta3 inhibitors, primary screen, biochemical, fluorescence. 1-phosphatidylinositol 4,5-bisphosphate phosphodiesterase beta-3 (Homo sapiens), Q01970. Purified PLC-beta3, fluorogenic substrate. inhibition, % at 12.2 µM. 370,000 compounds, 0.18% hits. AID 720704, 2013; in the data active means inhibition above about 11%;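 further: 0% = median of compound wells on plate and 100% = full blocker control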
ADAM10 inh: human ADAM10 inhibitors, primary screen, biochemical, QFRET, HTS; Disintegrin and metalloproteinase domain-containing protein 10 (Homo sapiens), O14672; recombinant ADAM10, EDANS/DABCYL FRET peptide cleavage, 3 h; inhibition, % at 7 µM; 370,000 compounds, 0.62% hits;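 active means inhibition above a per-campaign cutoff equal to the mean of compounds falling between control-based bounds plus 3 SD, cut at about 20% in these data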;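 further: 0% = DMSO wells while the 100% control is not disclosed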
KLK7 zymogen act: proKLK7 zymogen activators, primary screen, biochemical, fluorescence intensity; AID 652039, 2013; activation, % at 7 µM; purified proKLK7, EDANS-DABCYL substrate fluorescence; 100% is mature enzyme control, 0% vehicle; 370,000 compounds, 0.9% hits;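 active means activation above the mean of all tested compounds plus 3 SD, computed per campaign excluding outliers beyond control limits, cut at about 13% in these data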
PLCgamma1 ctr: PLC-gamma1 enzyme inhibitors, counter-screen for PLC-beta3 inhibitor project, biochemical, fluorescence; shares compounds with PLCg1 inh; purified PLC-gamma1, fluorogenic substrate; inhibition, % at 12.3 µM; 3,300 compounds, 3.1% hits; AID 743258, 2014
PLCb3 confirm: PLC-beta3 inhibitor confirmation, biochemical, fluorescence, purified enzyme | shares compounds with PLCg1 inh | fluorogenic substrate fluorescence | inhibition, % at 12.3 µM | 3,300 compounds, 1% hits | AID 743261, 2014; in the data active means inhibition above about 11%
Active calls of the source: *; nt = not tested or not shown. Unless noted, no stated cut-off is given here; in the data, active means inhibition above about 9.5%; inactive means the rest.

SMILES | PLCg1 inh | ADAM17 inh | PLC-beta3 inh | ADAM10 inh | KLK7 zymogen act | PLCgamma1 ctr | PLCb3 confirm
CCC(C)[C@H]1CNCCN1CCc1cccc2ccccc12 (stereo partly drawn) | 11* | 4 | 8 | -2 | 0 | -5 | 0
Clc1cccc(CN2CCCCCC2)c1Cl | 1 | -1 | -5 | 4 | 0 | nt | nt
COc1ccc(CNc2nn3c(-c4cccc(C(=O)N(C)C)c4)cnc3s2)cc1 | 6 | 2 | 1 | 0 | 0 | nt | nt
CCOc1cc(C2C3=C(CCCC3=O)N(CC(=O)O)C3=C2C(=O)CCC3)ccc1OC | -7 | -4 | -13 | -1 | 0 | nt | nt
CCc1ccc(OCC2c3cc(OC)c(OC)cc3CCN2C(=S)NC)cc1 (stereo not drawn) | 2 | 0 | 0 | 10 | -1 | nt | nt
O=S(=O)([N-]c1nc2ccccc2nc1-[n+]1ccccc1)c1ccc(F)cc1 | 11* | 1 | -2 | -4 | 0 | -7 | -7
c1cc(-c2ccsc2)n2ccnc2c1 | -51 | -122 | -72 | -404 | -1 | nt | nt
CCOC(=O)[C@]12CCC=C1N(Cc1cccc3ccccc13)C(=O)[C@H](CC(=O)NCCc1ccccc1OC)C2 | -2 | 3 | 0 | 0 | 0 | nt | nt
CCOC(=O)[C@@]12CN(C(=O)OC(C)(C)C)CC=C1N(Cc1ccc(OC)cc1)C(=O)[C@H]2CC(=O)N1CCN(C(=O)C2CC2)CC1 | 5 | 1 | 9 | 1 | 0 | nt | nt
Cc1c(C(=O)NN)[nH]c2ccc([N+](=O)[O-])cc12 | 1 | 0 | 59* | 3 | 0 | -8 | -2
COc1ccc(C(=O)Nc2nnc(C)s2)cc1S(=O)(=O)N1CCOCC1 | 12* | -2 | -8 | -13 | 0 | -8 | -3
CC(C)CC(=O)Nc1cccc(NC(=O)CC(C)C)n1 | 10* | -6 | -3 | -16 | 0 | -8 | -7
Cc1ccc(C(=O)NC(=S)Nc2ccc(CN3CCOCC3)cc2)cc1 | 10* | 0 | -2 | -7 | 0 | -7 | -3
O=C1c2cccnc2C(=O)N1c1cccc([N+](=O)[O-])c1 | 16* | 5 | 0 | -1 | -1 | -2 | -3
CN1OC[C@@H]2CN(C(=O)C3CCCCC3)[C@H](c3ccc(N4CCCCC4)cc3)C[C@@H]21 | 2 | -3 | 6 | -15 | 0 | nt | nt
O=C1NC(c2ccccc2)=NC1(NS(=O)(=O)c1ccccc1)C(F)(F)F (stereo not drawn) | 3 | 8 | 11* | 7 | 1 | -2 | 1
Nc1cc(=O)[nH]c(SCc2cccc(Cl)c2)n1 | 10* | 6 | 10 | 2 | -1 | 2 | 3
COc1cc(/C=C2/C(=O)CNC2=O)ccc1O | 5 | -1 | 1 | -1 | 0 | nt | nt
CCn1nnnc1SCC(=O)N1CCCc2ccccc21 | -1 | 4 | 11* | 5 | 0 | 0 | 3
COc1ccc([C@H]2C[C@H](O)[C@@H](n3cc(-c4ccc(F)cc4)nn3)CN2C(=O)c2cccs2)cc1 | -1 | 0 | -2 | -1 | 0 | nt | nt
Cc1ccc(C(=O)COC(=O)c2c(C)cc(=O)oc2C)cc1[N+](=O)[O-] | 7 | 8 | 12* | 7 | 0 | -5 | -2
CS(=O)(=O)N(CCc1ccccc1)CC(=O)N1CCCCCC1 | 2 | 3 | 13* | -8 | 0 | -7 | -3
COC(=O)c1cc(C)nc2c1C(=O)C(=O)C=C2N1CCOCC1 | 14* | 0 | -2 | 2 | 0 | 49* | 11*
CN1C2CCC1/C(=C\c1ccc(F)cc1)C(=O)/C2=C/c1ccc(F)cc1 | -5 | -3 | 1 | -1 | 0 | nt | nt
COc1ccc(N2CCN(C(=O)c3cc4c(s3)-c3ccccc3OC4)CC2)cc1 | -68 | -86 | -83 | -310 | 4 | nt | nt
CNC(=S)N(Cc1ccc(OC)cc1)C1CC(=O)N(c2ccc(Cl)cc2)C1=O (stereo not drawn) | 9.6* | 1 | 3 | 6 | 0 | 8 | 8
